Each structure is given as a SMILES string. Screen size: about 54,000 compounds; about 120 (0.22%) were called active. A call without a number means that no potency is given here. Inconclusive results (about 8%) are left out. The call rests on the fitted dose curve; in most records, active means well fitted inhibition curve with a large enough effect; inconclusive means small, poorly fitted or top-dose-only effect, or effect the other way; inactive means flat fitted curve, though single readings scatter. Only a selection was taken, and actives are over-represented in it overall.
Potency means the concentration at half of the fitted maximal effect.

Fumarate hydratase, mitochondrial (Homo sapiens), sequence (P07954 whole entry, looked up): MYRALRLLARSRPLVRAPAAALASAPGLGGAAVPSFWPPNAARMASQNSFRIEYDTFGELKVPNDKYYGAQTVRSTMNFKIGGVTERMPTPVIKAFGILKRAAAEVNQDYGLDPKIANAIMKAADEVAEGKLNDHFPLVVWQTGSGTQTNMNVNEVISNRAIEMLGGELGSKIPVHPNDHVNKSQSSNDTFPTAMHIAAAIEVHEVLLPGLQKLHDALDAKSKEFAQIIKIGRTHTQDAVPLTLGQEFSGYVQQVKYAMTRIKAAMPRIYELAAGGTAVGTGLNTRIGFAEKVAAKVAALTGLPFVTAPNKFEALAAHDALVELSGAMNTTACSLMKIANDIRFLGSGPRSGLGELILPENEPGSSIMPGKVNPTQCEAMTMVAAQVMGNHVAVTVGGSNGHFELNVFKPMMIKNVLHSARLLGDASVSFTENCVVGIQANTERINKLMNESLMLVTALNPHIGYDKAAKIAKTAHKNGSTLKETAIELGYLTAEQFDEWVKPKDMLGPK

This assay concerns the target Fumarate hydratase, mitochondrial (Homo sapiens) (UniProt P07954). The assay can be described thus: Identification of activators of human fumarate hydratase by quantitative high-throughput screening. Further: the screen sought activators but most active calls are inhibition curves; nearly all actives have a fitted effect of over 45% in size. The following applies: FH coupled MDH/diaphorase resazurin fluorescence, 15 min; series mostly up to 79.9 µM. An excerpt: Fumarate hydratase (FH) is a metabolic enzyme that is part of the Krebs-cycle, and reversibly catalyzes the hydration of fumarate to malate. Mutations of the FH gene have been associated with fumarate hydratase deficiency (FHD), hereditary leiomyomatosis, renal cell cancer (HLRCC), and other diseases. Currently there are no high-quality small molecule probes for studying human fumarate hydratase. To address this, we developed a quantitative high throughput screening (qHTS) FH assay and screened a total of 57,037 compounds in dose-response. While no inhibitors of FH were confirmed, a series of phenyl-pyrrolo-pyrimidine-diones (12 compounds) were identified as activators of human fumarate hydratase. […] The binding of two compounds from the series to human fumarate hydratase was confirmed by microscale thermophoresis. The low hit rate in this screening campaign confirmed that FH is a "tough target" to modulate, and the small molecule activators of human fumarate hydratase reported here may serve as a starting point for further optimization and development into cellular probes of human FH and potential drug candidates.
For primary high-throughput screen, 3 ul of FH solution (containing 13.33nM human fumarate hydratase, 13.33IU/ml malic dehydrogenase, 0.2mM NAD, 0.067mg/ml diaphorase and 0.067mM resazurin in the assay buffer (50 mM Tris pH 8.0, 5 mM MgCl2, 0.01% Brij 3) was dispensed into each well in a black solid bottom 1536-well assay plate (Greiner Bio-One) using a BioRAPTR FRD dispenser (Beckman Coulter, Brea, CA). A 1536-well pintool dispenser outfitted with 20 nl pins (Wako Automation, San Diego, CA) was used to transfer 20 nL of DMSO-solubilized compound (Cherrypick plates) to each 1536-well assay plate. Each compound was screened at five concentrations: 15 nM, 151 nM, 1.5 uM, 15.4 uM, 76.9 uM. Following compound transfer, plates were incubated in room temperature for 10 minutes. 1 uL of substrate solution containing fumaric acid (160 uM) was dispensed via BioRAPTR FRD to initiate the reaction. Plates were immediately transferred to a ViewLux microplate imager (PerkinElmer, Waltham, MA), and any resulting resorufin fluorescence was measured (exitation/emission, 525/598 nm) at 0 and 15 minutes. The exposure time is 1 second. Fluorescence from each well was normalized using enzyme-free and DMSO-treated control wells on each plate, and changes in fluorescence (delta RFU) were calculated using the difference in fluorescent signal for each well at 15 minutes versus 0 minutes.
(Resazurin is reduced to fluorescent resorufin, in cell work by metabolically active cells.)
For the compound `CNC(=O)c1ccc(-c2nc(CN3CCc4ccccc43)c(C)o2)cc1`, the activity change, negative = inhibition result was “inactive”.

Consider `CCN(Cc1ccccc1)C(=O)CCS(=O)(=O)c1ccc2c(c1)oc(=O)n2C`, for which the activity change, negative = inhibition result is “inactive”.

As to `COc1ccc(-c2cn3c(C)c(C(=O)Nc4cc(C)cc(C)c4)sc3n2)cc1`, the activity change, negative = inhibition entry was “inactive”.

Take `C=C1CCC2C(C)(COC(C)=O)CCCC2(C)C1CCC(C)CC(=O)O` (centres undefined): the activity change, negative = inhibition result was “inactive”.

As to `C[C@H]1CC[C@@H]2N(C1)C[C@@H]1[C@H]([C@@H](O)[C@H](O)[C@]3(O)[C@H]1C[C@@]14OC5(O)[C@@H](C[C@@H](O)[C@@H]31)[C@]4(C)CC[C@@H]5O)[C@]2(C)O`, the activity change, negative = inhibition entry is “inactive”.

With `CO[C@H]1C[C@@H]2CC[C@@H](C)[C@@](O)(O2)C(=O)C(=O)N2CCCC[C@H]2C(=O)O[C@H]([C@H](C)C[C@H]2CC[C@@H](OP(C)(C)=O)[C@H](OC)C2)CC(=O)[C@H](C)/C=C(\C)[C@@H](O)[C@@H](OC)C(=O)[C@H](C)C[C@H](C)/C=C/C=C/C=C/1C`, the activity change, negative = inhibition entry was “inactive”.

With `COCCNS(=O)(=O)c1cc(-c2nn3c(C)nnc3c3ccccc23)ccc1C`, the activity change, negative = inhibition entry is “inactive”.

Turning to `Cn1c(=O)c2c(n3c4ccccc4nc13)NC(=O)CC2c1cccc(Cl)c1` (centres undefined), the activity change, negative = inhibition result is “inactive”.

With `COc1ccc(N2CCN(C(=O)c3c(C)oc4nc(C)nc(N5CCCC5)c34)CC2)cc1`, the activity change, negative = inhibition entry is “inactive”.

For `Cc1ccccc1C#Cc1ccc(CCC(=O)O)cc1`, the activity change, negative = inhibition result was “inactive”.

As for `CC(=O)c1ccc(NC(=O)CCc2nc(-c3ccc(C)cc3)no2)cc1`, the activity change, negative = inhibition entry is “inactive”.

With `CC(=O)N1CCc2cc(S(=O)(=O)NC(Cc3ccccc3)C(=O)NCc3ccc(C)cc3)ccc21` (centres undefined), the activity change, negative = inhibition entry was “inactive”.

Regarding `Cc1cc2ccccc2n1CCNC(=O)c1ccc(F)cc1`, the activity change, negative = inhibition entry is “inactive”.

As for `Cc1ccc(S(=O)(=O)NCc2nc3nc(C)cc(C)n3n2)cc1`, the activity change, negative = inhibition entry is “inactive”.

As to `COc1cccc(C(=O)NCc2ccc3c(c2)CCN3C(=O)c2ccncc2)c1`, the activity change, negative = inhibition entry is “inactive”.

For `COC(=O)[C@]12CCC(C)(C)C[C@@H]1[C@@H]1C(=O)C=C3[C@]4(C)C=C(C#N)C(=O)C(C)(C)[C@@H]4CC[C@@]3(C)[C@]1(C)CC2`, the activity change, negative = inhibition entry was “inactive”.

Consider `CC(F)(F)CN1CCOc2c(nn(-c3ccccc3Cl)c2-c2ccc(Cl)cc2)C1=O`, for which the activity change, negative = inhibition entry is “inactive”.

Take `CNC(=O)c1ccccc1Nc1nc(Nc2ccc3c(c2OC)CCC[C@@H](N2CCN(CCO)CC2)C3)ncc1Cl`: the activity change, negative = inhibition result was “inactive”.

As for `COC(=O)c1cc(Cl)c(NC(C)=O)cc1OC`, the activity change, negative = inhibition entry was “inactive”.

Take `COc1ccc(NC(=O)C(c2ccccc2)N2Cc3ccccc3C2=O)cc1` (centres undefined): the activity change, negative = inhibition result is “inactive”.

As for `CCOc1ccccc1N(C)C(=O)c1cc2c(s1)-c1ccccc1OC2`, the activity change, negative = inhibition result is “inactive”.

In the case of `CC(C)CC(c1c(O)c(C=O)c(O)c(C=O)c1O)C1CCC(C)(O)C2CC(C(C)(C)O)CCC12C` (centres undefined), the activity change, negative = inhibition result is “inactive”.

For `NC(=O)c1cnc(NCCc2ccc(O)c(Cl)c2)nc1NCc1ccccc1`, the activity change, negative = inhibition result was “inactive”.

For `CC1CCC2C(C(=O)O)=CC3C(O)C(C)(C)CC123` (centres undefined), the activity change, negative = inhibition result is “inactive”.

For `COc1ccc(-c2nc(C)c(CCNC(=O)c3ccc(C(F)(F)F)cc3)s2)cc1OC`, the activity change, negative = inhibition result was “inactive”.

For `CC(C)(C)OC(=O)N1CCC(c2c(C(=O)NCCc3ccsc3)cnn2-c2ccc(F)cc2F)CC1`, the activity change, negative = inhibition entry was “inactive”.

Regarding `Cc1cc(C)c(-n2cc(C)c3c(Cl)nc(C)nc32)c(C)c1`, the activity change, negative = inhibition entry was “inactive”.

As to `C[C@@H]1COCCN1c1cc(C2(S(C)(=O)=O)CC2)nc(-c2cccc3[nH]ccc23)n1`, the activity change, negative = inhibition entry is “inactive”.

In the case of `COC(=O)N1CCC(n2ncc3c(N4CCOCC4)nc(-c4ccc(NC(=O)Nc5ccc(CO)cc5)cc4)nc32)CC1`, the activity change, negative = inhibition entry was “inactive”.

Regarding `CCOc1ccccc1CNC(=O)c1ccc(-n2c(C)cc3c2CCC(C)C3)cc1` (centres undefined), the activity change, negative = inhibition result was “inactive”.

With `COc1ccc(C)cc1NC(=O)COCc1cc(-c2cccs2)on1`, the activity change, negative = inhibition result is “inactive”.

For the compound `Cc1ccc(NC(=O)C2CCCN2S(=O)(=O)c2cccc3cccnc23)c(C)c1` (centres undefined), the activity change, negative = inhibition result was “inactive”.

With `O=C(OC1CN2CCC1CC2)N1CCc2ccccc2C1c1ccccc1` (centres undefined), the activity change, negative = inhibition result is “inactive”.

As for `Cc1cc(Br)ccc1NC(=O)Cn1cnc2sc(C)c(S(=O)(=O)N3CCN(C)CC3)c2c1=O`, the activity change, negative = inhibition result is “inactive”.

On to `C=C1C2(CCC(=O)OC2(C)C)CC(OC(=O)/C(C)=C/C)C2(C)C13OC14C(=O)OC(C)(C(=O)C12C(=O)OC4C)C3OC(C)=O` (centres undefined), for which the activity change, negative = inhibition entry was “inactive”.

Turning to `CCC/C=C/C=C/C1CC(O)C2(O)C(=O)OCC12` (centres undefined), the activity change, negative = inhibition result is “inactive”.

On to `CC(O)C1CCC2C3CCC4CC(OC5OC(C(=O)O)C(O)C(O)C5O)CCC4(C)C3CCC12C` (centres undefined), for which the activity change, negative = inhibition entry is “inactive”.

On to `CNc1ccc(-c2nc(-c3ccccc3C)no2)cc1[N+](=O)[O-]`, for which the activity change, negative = inhibition entry was “inactive”.

With `CC1CCC2C(C)(C)C(O)CCC2(C)C12Cc1c(O)cc3c(c1O2)CN(C(CCC(N)=O)C(=O)O)C3=O` (centres undefined), the activity change, negative = inhibition result was “inactive”.

In the case of `CC(=O)[C@@H]1C[C@H](C(C)(C)O[C@@H]2O[C@H](CO)[C@@H](O)[C@H](O)[C@H]2O)CC[C@@]2(CO)OC(=O)C[C@@H]12`, the activity change, negative = inhibition entry was “inactive”.

For the compound `CC1(C)CC[C@]2(C(=O)O)CC[C@]3(C)C(=CCC4[C@@]5(C)C[C@H](O)[C@H](O[C@@H]6OC[C@H](O)[C@H](O)[C@H]6O)[C@@](C)(CO)C5CC[C@]43C)[C@@H]2C1` (some centres undefined), the activity change, negative = inhibition result is “inactive”.

Take `Cc1nc2c(C(F)(F)F)cccc2nc1-c1ccc(-c2cccc(S(C)(=O)=O)c2)cc1`: the activity change, negative = inhibition entry is “inactive”.

Regarding `O=C(CN1C(=O)COc2ccc(S(=O)(=O)N3CCOCC3)cc21)N1CCN(c2cccc(Cl)c2)CC1`, the activity change, negative = inhibition result is “inactive”.

Turning to `COc1ccc(Cn2c(=O)n(-c3ccccc3C)c(=O)c3c4c(sc32)CN(C(C)=O)CC4)cc1`, the activity change, negative = inhibition entry is “inactive”.

In the case of `CN(Cc1ccccc1)C(=O)CCS(=O)(=O)c1cc(Br)cc2c1N(C(=O)C1CC1)CC2`, the activity change, negative = inhibition result was “inactive”.

Take `CCOc1ccccc1NC(=O)Cn1c2ncccc2c(=O)n1-c1ccc(C)c(C)c1`: the activity change, negative = inhibition result was “inactive”.

As for `C/C=C/C=C/[C@@H]1O[C@](O)([C@H](CC)C(=O)NC/C=C/C=C(\C)[C@@H](OC)[C@@H](C)[C@@H]2O[C@H](/C=C/C=C/C=C(\C)C(=O)c3c(O)ccn(C)c3=O)[C@H](O)[C@@H]2O)[C@H](O)[C@H](O)C1(C)C`, the activity change, negative = inhibition entry was “inactive”.

As for `CCOc1ccccc1CNC(=O)Nc1cn(CC(C)C)c(=O)c2ccccc12`, the Potency was 28.2 µM [activator] (active).

With `NC1CCC(Nc2cc(-c3cccc(NCc4cccc(F)c4)n3)c(Cl)cn2)CC1` (centres undefined), the activity change, negative = inhibition result is “inactive”.

These data come from PubChem BioAssay AID1347055 (National Center for Advancing Translational Sciences (NCATS), 2019).
